Some test systems named below: HCT-15 colon; HT29 colon; SNB-75 CNS; SNB-19 CNS; U251 CNS; SK-MEL-5 melanoma; UACC-62 melanoma; SK-MEL-28 melanoma; LOX IMVI melanoma.
Test in all cases: NCI-60 one-dose screen, 48 h (100 = growth as untreated, 0 = no growth, -100 = all killed)
Common to all, as to settings: 10 µM unless noted

The panel holds about 83,000 compounds, 20% with a hit somewhere; the sample as a whole holds those more often.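 Single-dose data. Exposure time 48 hours. Values below 10 considered active.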 A number with no mark means an inactive call. Active and inactive are the calls of the source.

`COc1cc2nc(Cl)nc(Nc3cccc(C(=O)/C=C/c4ccc(Br)cc4)c3)c2cc1OC`: the growth in the assay with HCT-15 colon was 43.6%; in the assay with HT29 colon it was 68.4%; in the assay on SNB-75 CNS, 76.6%; in the assay on SNB-19 CNS, 86.1%; in the assay with U251 CNS it was 80%; in the assay on SK-MEL-5 melanoma, 91.6%. Besides, the growth in the assay with UACC-62 melanoma is 81.5%; with SK-MEL-28 melanoma it was 92.7%.
Take `O=S(=O)(NCCNc1cc(-c2cn(-c3ccccc3)nc2-c2cccc(O)c2)ccn1)c1ccc(Cl)cc1`: the growth in the assay on HCT-15 colon is 7.32% (active); with HT29 colon, 0.572% (active); in the assay on SNB-75 CNS, 53.8%; in the assay with SNB-19 CNS it was 47.7%; with U251 CNS, 22.1%; in the assay on SK-MEL-5 melanoma, 15.5%. Besides, in the assay with LOX IMVI melanoma, the growth was 30%.
In the case of `C=C(C)[C@@H]1CC[C@]2(C(=O)NNC(=O)c3cccnc3)CC[C@]3(C)[C@H](CC[C@@H]4[C@@]5(C)CCCNC(C)(C)[C@@H]5CC[C@]43C)[C@@H]12`, the growth in the assay on HCT-15 colon was 62.4%; in the assay on HT29 colon, 11.3%; in the assay with SNB-75 CNS, 80%; in the assay with SNB-19 CNS it was 91.2%; in the assay with U251 CNS, 64.6%; in the assay with SK-MEL-5 melanoma, 74.4%. In addition, the growth was 91% in the assay with UACC-62 melanoma and 90% in the assay with SK-MEL-28 melanoma.
For the compound `Cn1cc(-c2csc(-c3cn(CCN)c4ccc(Br)cc34)n2)c2cccnc21`, the growth is 36.5% in the assay with HCT-15 colon; 47.2% in the assay on HT29 colon; 73.4% with SNB-75 CNS; 74.1% in the assay on SNB-19 CNS; 63.1% in the assay on U251 CNS; 86.8% in the assay with SK-MEL-5 melanoma. Besides, the growth in the assay with LOX IMVI melanoma was 53.5%; in the assay on SK-MEL-28 melanoma it was 100%.
Consider `Cc1ccncc1C(=O)O`, for which the growth with HCT-15 colon was 104%; with HT29 colon, 101%; with SNB-75 CNS, 86.6%; in the assay with SNB-19 CNS it was 92.9%; in the assay on U251 CNS, 97.2%; in the assay with SK-MEL-5 melanoma, 106%. Moreover, the growth in the assay on SK-MEL-28 melanoma is 95.4%.
As to `CCNCCCn1c2c(c3ccc([N+](=O)[O-])cc3c1=O)C(=O)c1cc(OC)cnc1-2`, the growth in the assay with HCT-15 colon is -12% (active); with HT29 colon, -11% (active); with SNB-75 CNS, -23.8% (active); in the assay on SNB-19 CNS it was 10.6%; with U251 CNS, -73.3% (active); with SK-MEL-5 melanoma it was -97.3% (active). For the same compound, the growth was -91% (active) in the assay with LOX IMVI melanoma and -31.5% (active) with SK-MEL-28 melanoma.
`COc1ccc(-n2c(/C=C/c3ccc(O)c(OC)c3)cc(/C=C/c3ccc(O)c(OC)c3)nc2=O)cc1`: the growth in the assay on HCT-15 colon is 59%; in the assay on HT29 colon, -59.1% (active); in the assay on SNB-75 CNS, 54.5%; with SNB-19 CNS it was 69.9%; in the assay on U251 CNS, 32.4%; in the assay with UACC-62 melanoma it was 68.1%. Besides, the growth in the assay on LOX IMVI melanoma was 13%; with SK-MEL-28 melanoma, 58.5%.
Take `Brc1ccc(Cn2nnnc2-c2ccn(-c3ccccc3)n2)cc1`: the growth in the assay on HCT-15 colon was 83%; with HT29 colon, 63.6%; with SNB-75 CNS, 90.1%; in the assay on SNB-19 CNS it was 78.9%; in the assay with U251 CNS, 75.7%; in the assay with SK-MEL-5 melanoma, 74%. The growth in the assay on UACC-62 melanoma was 53%; in the assay on SK-MEL-28 melanoma it was 95.3%.
As for `Cc1cccc(C)c1NC(=O)CSC(=S)N1CCCCC1`, the growth with HCT-15 colon is 105%; in the assay on HT29 colon, 103%; in the assay with SNB-75 CNS, 96%; in the assay on SNB-19 CNS, 111%; in the assay with U251 CNS it was 105%; in the assay on SK-MEL-5 melanoma, 112%. Also, the growth in the assay on LOX IMVI melanoma was 98.2%; in the assay with SK-MEL-28 melanoma it was 105%.
